High-throughput results deposited in PubChem by several laboratories.
Most compounds without a hit are left out; they make up all but 4.7% or so of the library.
FBA Mtb inh – inhibitors of M. tuberculosis fructose-bisphosphate aldolase. P9WQA3. purified M. tuberculosis FBA, fluorescence read-out. inhibition, % at 1 µM. hit rate 2.3% among 360,000. AID 588726; in the data active means inhibition above about 27%;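 further: 0% = vehicle and 100% = reference inhibitor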
Target sequence (P9WQA3 whole entry, looked up): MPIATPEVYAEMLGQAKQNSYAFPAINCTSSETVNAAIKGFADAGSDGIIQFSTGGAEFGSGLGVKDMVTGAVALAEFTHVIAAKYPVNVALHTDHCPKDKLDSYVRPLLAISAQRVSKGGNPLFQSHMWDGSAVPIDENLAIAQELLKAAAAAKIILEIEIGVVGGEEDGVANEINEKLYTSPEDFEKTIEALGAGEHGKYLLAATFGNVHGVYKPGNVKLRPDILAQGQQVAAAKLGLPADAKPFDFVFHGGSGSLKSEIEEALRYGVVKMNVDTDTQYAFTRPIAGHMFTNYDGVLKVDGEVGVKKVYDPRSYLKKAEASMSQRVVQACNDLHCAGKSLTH
GDH-TPI inh – counter-screen for M. tuberculosis FBA inhibitors: GDH-TPI coupled enzymes; GDH-TPI coupled enzyme counterscreen, NADH absorbance; inhibition, % at 4.8 µM; hit rate 1.2% among 360,000; AID 588335;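 further: 0% = DMSO wells and 100% = wells lacking the enzyme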
CCHF vOTU inh-1 – CCHFV vOTU protease inhibition | Pep-AMC fluorescence | inhibition, % at 11.5 µM | hit rate 0.55% among 370,000; further: 0% = vehicle wells with enzyme and 100% = no enzyme wells
RecA splice inh – Mtb RecA intein splicing inhibition; AID 2221; hit rate 0.75% among 290,000; P9WHJ3; inhibition, % (test concentration not listed); cell-free RecA intein splicing, fluorescence; in the data active means inhibition above about 30%;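 further: 0% = vehicle wells and 100% = reference inhibitor control wells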
3CLpro inhibitor – SARS-CoV 3CLpro protease inhibition. P0C6X7. recombinant SARS-CoV 3CLpro, quenched FRET peptide cleavage. inhibition, % at 6 µM. hit rate 0.14% among 290,000; in the data active means inhibition above about 12%
DUSP3 inh – blocks human VHR1 dual specificity phosphatase | recombinant VHR phosphatase, pNPP absorbance | hit rate 0.52% among 290,000 | P51452 | AID 1654 | inhibition, % at 13.3 µM; in the data active means inhibition above about 50%
Target sequence (P51452 whole entry, looked up): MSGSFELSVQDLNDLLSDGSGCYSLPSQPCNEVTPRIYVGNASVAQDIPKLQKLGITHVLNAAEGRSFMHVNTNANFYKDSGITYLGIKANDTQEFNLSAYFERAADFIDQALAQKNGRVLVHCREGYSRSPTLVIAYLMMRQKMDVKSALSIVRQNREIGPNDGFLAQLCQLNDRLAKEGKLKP
CCHF vOTU inh-2 – confirmation of CCHF virus vOTU protease inhibitors; shares compounds with CCHF vOTU inh-1; Recombinant CCHFV vOTU, Pep-AMC fluorescence; inhibition, % at 11.5 µM; hit rate 17% among 1,900; AID 686976
* = called active by the depositor; nt = no result given. Unless noted, no stated cut-off is given here; in the data, active means inhibition above about 30%; inactive means the rest.

SMILES	FBA Mtb inh	GDH-TPI inh	CCHF vOTU inh-1	RecA splice inh	3CLpro inhibitor	DUSP3 inh	CCHF vOTU inh-2
Cc1nnc(N/N=C/c2ccc(-c3ccc(Br)cc3)o2)n1N	-2	24	77*	0	-1	-4	-2
COc1ccccc1CNC(=O)C1Cc2cc(S(=O)(=O)N3CCCC3)ccc2N1C(C)=O (configuration not stated)	1	5	5	-1	-6	8	nt
COC(=O)c1cc2c(c3c4cc(OC)ccc4n(S(=O)(=O)c4ccc(F)cc4)c13)C(=O)N(Cc1ccccc1)C2	nt	nt	-2	nt	nt	nt	nt
CCC1Sc2ccc(S(=O)(=O)CCC(=O)Nc3ccc(OC(F)(F)F)cc3)cc2NC1=O (configuration not stated)	-2	2	39*	1	6	-14	8
COc1cc(C)ccc1Oc1nc(-c2ccccc2O)nc2ccccc12	1	3	32*	0	-2	13	-1
COc1ccc(C(=O)CC(=O)C(=O)Nc2cc(C)ccc2C)cc1	-2	19	16	8	-2	34	nt
CN(c1ccccc1)c1ccc(/C=C(\CCC(=O)O)c2nc3ccccc3s2)cc1[N+](=O)[O-]	0	23	36*	7	5	-7	29
COc1cc(C(=O)Nc2cc3c4c(c2)CC(=O)N4CCC3)cc(OC)c1OC	0	-7	34*	23	nt	nt	-10
O=[N+]([O-])c1c(NCCO)cc(N2CCCCCC2)c2nonc12	-11	27	-2	5	0	-7	nt
CCc1cccc(OCC(=O)Nc2c[nH]c(=O)[nH]c2=O)c1	3	-4	1	-1	0	36	nt
Cc1cccc(CN2[C@@H](C)[C@H](c3ccccc3)Oc3cc(Br)ccc3S2(=O)=O)c1	nt	nt	-4	nt	nt	nt	nt
Oc1ccccc1CNc1cccc2cccnc12	1	9	52*	4	3	-12	91*
COc1ccccc1/C=N/NC(=O)c1ccc(=O)n(C)c1	4	13	31*	-4	-9	-5	-5
C=CCC[C@H](Cc1ccc(F)cc1)C(=O)OC[C@@H](Cc1c[nH]c2ccccc12)NC(=O)[C@@H](CC=C)CC(=O)N(CCO)Cc1ccccc1	0	13	32*	nt	nt	nt	8
COc1ccc(CCNC(=O)c2cc3c(=O)n4ccccc4nc3n(CC3CCCO3)c2=N)cc1 (configuration not stated)	15	16	-11	nt	nt	nt	nt
Cc1cc(C)c(Nc2cc(S(=O)(=O)O)c(N)c3c2C(=O)c2ccccc2C3=O)c(C)c1	-3	11	47*	nt	6	28	4
O=C(COC(=O)c1ccc([N+](=O)[O-])s1)Nc1ccc(F)cc1	-1	10	82*	nt	nt	nt	72*
COc1ccccc1NC(=O)C1CCCN(S(=O)(=O)c2ccccc2)C1 (configuration not stated)	1	-3	-1	1	5	17	nt
Cn1c(Sc2ccc(Cl)cc2)c(C=O)c2ccccc21	2	9	4	19	6	-7	nt
O=C(NCc1ccccc1)c1ccc2nc(-c3ccco3)c(-c3ccco3)nc2c1	-1	7	49*	-4	1	35	-1
Cc1ccc(CN2CCSCC2)cc1	2	15	-10	0	4	9	nt
CCCCNC(=O)C1(C)CCN1C(=O)Cc1cccc2ccccc12 (configuration not stated)	1	5	47*	nt	nt	nt	-23
COc1ccc(CCNC(=O)CSc2nc(N)c(C#N)c(-c3cccs3)c2C#N)cc1OC	1	23	32*	4	-1	3	-4
COc1ccc(C(=O)Nc2ccc(N3CCN(C(=O)c4ccccc4C)CC3)cc2)cc1	1	7	-3	-2	7	-6	nt
CC1(C)CC(=O)C(C=Nc2ccccc2)=C(O)C1	-1	27	12	2	0	-5	nt
SMILES	FBA Mtb inh	GDH-TPI inh	CCHF vOTU inh-1	RecA splice inh	3CLpro inhibitor	DUSP3 inh	CCHF vOTU inh-2
Cc1ccc(S(=O)(=O)Nc2ccc3ccccc3c2[N+](=O)[O-])cc1	0	11	35*	nt	nt	nt	14
COc1ccc(/C=N/Nc2nnc(C)n2N)cc1OC	-9	6	91*	-1	-3	3	4
O=[N+]([O-])c1cc([N+](=O)[O-])c2nonc2c1Nc1ccc(O)cc1	-29	-5	64*	-12	3	1	-6
COc1ccc(OC)c(/C=C2/Sc3ccccc3C2=O)c1	-9	-1	-5	0	-6	6	nt
CCOCCc1nnc(NC(=O)CCS(=O)(=O)c2ccccc2)s1	-1	-4	7	nt	-4	31	nt
CCCCn1c(N)c(N(CCOC)C(=O)C2CCN(S(=O)(=O)c3ccc(Cl)cc3)CC2)c(=O)[nH]c1=O	1	0	4	2	3	5	nt
CCCCCCCCN1C(=O)[C@H](CC(=O)NCCCOC)C[C@@]2(C(=O)OC)CC(C)(C)CC=C12	nt	nt	33*	nt	nt	nt	20
CCCCc1cc(=O)oc2cc(OCC(=O)N3CCC(C(N)=O)CC3)ccc12	24	6	-3	-3	-1	25	nt
Oc1cc(CNCc2ccccc2)c(O)cc1CNCc1ccccc1	-2	11	43*	nt	nt	nt	-2
CCCCCCCCCCCCCCCC[N+](C)(C)Cc1ccc(F)cc1	1	-15	56*	nt	nt	nt	57*
Cc1ccccc1C(=O)N(C)[C@H]1C[C@H]2c3[nH]c4c(-c5ccccc5)cccc4c3CCN2C(=O)[C@H]1[C@H](C)O	nt	nt	15	nt	nt	nt	nt
COCCCNC(=O)c1c(N)n(/N=C/c2cccs2)c2nc3ccccc3nc12	-1	0	1	-45	4	0	nt
O=C(CNc1cccc2ccccc12)N/N=C/C(Br)=C/c1ccccc1	3	25	82*	4	6	36	-13
COc1cc(C=C2C(=O)c3ccccc3C2=O)cc(OC)c1OC	-5	1	-8	nt	-8	-13	nt
O=C1CSC(=S)N1N=Cc1ccc(Cl)s1	-2	20	8	nt	nt	nt	nt
O=C1C=CC(=O)c2c(O)c(N3CCN(CCOCCO)CC3)c(Br)c(O)c21	-10	5	111*	nt	nt	nt	104*
COc1cc(NC(=O)COc2cc(C)cc3oc(=O)c(C)c(C)c23)cc(OC)c1OC	1	5	-8	-1	-6	-8	nt
CCN(c1ccccc1)S(=O)(=O)c1ccc(OC)c(NC(=O)c2cc(F)c(F)c(F)c2F)c1	-1	7	-4	nt	nt	nt	nt
CCc1nnc(N/N=C/c2ccccc2F)n1N	-2	-2	77*	-1	1	12	-4
